From PubChem BioAssay (NCATS)
Inconclusive results are not listed. Unmarked numbers belong to inactive results. Calls of active or inactive are those of the source. Calls come from the whole dose curve; as a rule, active = well fitted inhibition curve with a large enough effect; inconclusive = small, poorly fitted or top-dose-only effect; inactive = no such curve, though single readings can be large or run the other way.

Biological target: Retinaldehyde dehydrogenase 3 (Homo sapiens) (UniProt P47895)
Assay: qHTS for Inhibitors of the Aldehyde Dehydrogenase Family (ALDH1A3) Confirmatory screens (AID 2061311); note: nearly all actives have a fitted effect of over 60% in size
Details: ALDH inhibition qHTS; series mostly up to 46 µM; activity change, negative = inhibition: at the top concentration
% is set by controls: 0 for no effect and ±100 for the full control effect; potency is the fitted concentration of half-maximal effect.

Structure (SMILES) | Potency | outcome | activity change, negative = inhibition [%]
CCOc1ccc(-c2nc(CSCC(=O)N3CCN(c4cccc(C(F)(F)F)c4)CC3)c(C)o2)cc1 | 2 µM (active) | – | –
Cc1cc(F)ccc1[C@H]1C[C@@H](N2CCN3C(=O)CC[C@H]3C2)CCN1C(=O)N(C)[C@H](C)c1cc(C(F)(F)F)cc(C(F)(F)F)c1 | – | inactive | –
Clc1cccc(-c2ccc(C3Nc4cccc5cccc(c45)N3)o2)c1 | 1.59 µM (active) | – | –
O=S(=O)(Nc1cc(O)cc2cccnc12)c1ccc(Br)s1 | – | – | -50.4
CN[C@@H]1[C@H](O[C@H]2[C@H](O[C@@H]3[C@@H](O)[C@H](O)[C@@H](N=C(N)N)[C@H](O)[C@H]3N=C(N)N)O[C@@H](C)[C@]2(O)C=O)O[C@@H](CO)[C@H](O)[C@H]1O | – | – | -2.06
CCn1cc2nc(SCc3cccc(C)c3)n(CCc3ccccc3)c(=O)c2n1 | 1.26 µM (active) | – | –
O=C(C1CCN(Cc2ccccc2-c2ccccc2F)CC1)N1CCC(Cc2ccccc2)CC1 | – | – | -11.9
CC1CCN(c2ccc(CNC(=O)CC3CCOCC3)cc2)CC1 | 10 µM (active) | – | –
Cc1cc2c(c(=O)[nH]1)OC(C(O)CC(C)C)O2 (stereo not given) | – | – | -24.8
O=c1cc(-c2ccccn2)oc2c(Nc3ccccc3)nccc12 | 20 µM (active) | – | –
